One assay deals with SFTA2. As to the kind of experiment: pooled miR-30 sensor sort-seq; sequence = guide strand. The conditions noted are these: shRNA.
The sequence TTGAGATCTTGCATGGTGGAGG showed a sensor-assay potency score (higher = more potent) of -0.323.
Sequence TCAAGCAATTCCAGGAAGCTGG displayed a sensor-assay potency score (higher = more potent) of -0.742.
Still for that read-out and setting: next, TTCAGTTGCAAAGTCATACCCG: 0.378.
On the same count and under the same terms, the same measure for ATGGTGTTGAGATCTTGCATGG: -1.27.
With TTTGTCAGAAAAGACTCCTTCA, the sensor-assay potency score (higher = more potent) worked out at 0.111.

The next assay deals with SGK1. Described as above. The conditions noted are these: shRNA.
Regarding TTGTCGTACATTTCAGCTGTGT, the sensor-assay potency score (higher = more potent) was -0.298.
In the case of TTTAGCATGAGGATTGGACGAC, the sensor-assay potency score (higher = more potent) was -0.303.
On to TTATTAATGAGATCATCCCAGT, for which the sensor-assay potency score (higher = more potent) is -0.742.
In turn, TTCTTCAACAGAACATTCCGCT registered a sensor-assay potency score (higher = more potent) of 0.565.
The same measure, in the same setting: the same measure for TAAGTCTCTATAAACGATGTTC: -0.772.
On the same count and under the same terms, next, TTTGACTGCATAGAACACTTCT: 0.33; TACATTTCAGCTGTGTTTCGGC: 0.293.
The same measure, in the same setting: next, TACAATTTGTCAGCAGTCTGGA: 0.173; TTCTGTAAAACTTTGACTGCAT: 0.858.
The sequence TTGCTAGAAGAACCTTTCCAAA yielded a sensor-assay potency score (higher = more potent) of -1.79.
TTTTAAGTCTCTATAAACGATG gave a sensor-assay potency score (higher = more potent) of -1.25.
Still for that read-out and setting: next, TTTGCTGAGAAGGACTTGGTGG: 0.0605.

The next assay addresses SGTA. The description is as above. The following applies: shRNA.
For the sequence AAGGTCACTGTCTTCTACCGTC, the sensor-assay potency score (higher = more potent) is 0.33.
The same measure, in the same setting: next, TTGTATGTCTCGTTGTCGGGGT: 0.213; TTGAGCTCGATGGCTTTTCCGT: -0.866.
For the sequence TAGGCCTTGCTGTAGGCCGGGT, the sensor-assay potency score (higher = more potent) is -1.17.
In the case of TTGGACTTGTATGTCTCGTTGT, the sensor-assay potency score (higher = more potent) amounted to 0.614.
Consider TATCTTGAGGTTGGACTTGTAT, for which the sensor-assay potency score (higher = more potent) is -0.792.
On the same count and under the same terms, the same measure for TGAGCTGCTCTATCAACTCTGG: -0.693; for TCATCTGCTCGTTTCCTTCGGT: 0.113.
Consider TTCTGCTGCTGCATCTGCTGGG, for which the sensor-assay potency score (higher = more potent) is 0.386.
Still for that read-out and setting: next, TTTTCCACTTTCATCTGCTCGT: -0.241; TTCCACTTTCATCTGCTCGTTT: 0.488; TATCAACTCTGGGTTCTGCTGC: 0.409.

The next assay deals with SH3YL1. Described as above. The following applies: shRNA.
Sequence TTGGAGGTAATTCTTTAGCAGA displayed a sensor-assay potency score (higher = more potent) of -1.34.
Same read-out and setting: the same measure for TTTTCTTGCATTGATTCGTTGT: 0.574.
The same measure, in the same setting: next, TAACTGTGATTCTGTCTCCAGC: -0.946; TTTCATAAAGATCTTCGGCTTG: -0.146.
On the same count and under the same terms, next, TTAACTAGTAAATCCTGTCAGT: -0.0626.
TTTAGCAGAAGACTTCCTCTGC: the sensor-assay potency score (higher = more potent) came out at 0.193.
Consider TTGTCCTTCATTTTCATACTTT, for which the sensor-assay potency score (higher = more potent) is -0.366.
Still for that read-out and setting: the same measure for TTGAGAGCCAGAGTTCAGCTGG: 0.176; for ATAACTGTGATTCTGTCTCCAG: -0.286; for TTATATTCATTTCTGTTGCTTT: -0.121.
For the sequence TTGCTTAACTAGTAAATCCTGT, the sensor-assay potency score (higher = more potent) stood at 0.218.

Values taken from the OligoGym collection.
Note: reference of the scale not given here.
